# Screens (PubChem BioAssay)
# Shown are actives, neighbours in structure and some others; about 19% of the full set was active somewhere.
# HT1080-NT tox – qHTS for induction of synthetic lethality in tumor cells producing 2HG: qHTS for the HT-1080-NT fibrosarcoma cell line; HT-1080-NT fibrosarcoma viability, CellTiter-Glo ATP luminescence, 48 h; Potency, µM (titrated, usually from 46.1 µM), usual class: cytotoxic; actives 1.6% (n = 360,000);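 also: NT is the 2HG producing partner of a matched IDH1 knockdown line; nearly all actives have a fitted effect of over 55% in size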
#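 Viability of the 2HG-overproducing fibrosarcoma line after 48 hours of compound exposure at 37 degrees C was determined by luminescence with CellTiter-Glo, and concentration-effect curves were then fitted and categorized.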
# DT40 TDP1 no CPT – qHTS for Inhibitors of human tyrosyl-DNA phosphodiesterase 1 (TDP1): qHTS in cells in absence of CPT; Potency, µM (top dose mostly 46.2 µM), hits mostly inhibitors; actives 15% (n = 420,000); DT40 Tdp1-/- hTDP1 cells, no CPT, ATP luminescence, 48 h; also: nearly all actives have a fitted effect of over 55% in size
#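 A cellular qHTS used chicken DT40 cells lacking endogenous Tdp1 but carrying stably transfected human TDP1. Compounds were applied without camptothecin, and cell growth kinetics were judged by ATP-dependent luminescence after ≥48 hr.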
# IL1B secr inh – qHTS for Inhibitors of Inflammasome Signaling: IL-1-beta AlphaLISA Primary Screen; AID 743279, 2014; actives 4.7% (n = 360,000); THP-1 LPS/ATP IL-1B secretion, AlphaLISA, 16 h; active compounds read low; activity change, % at 57.5 µM; in the data active = activity change below about -50%; inconclusive = mostly about -30% to -49%
#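 THP-1 cells pretreated 1 hr with compounds (up to 57.5 uM final), then stimulated with LPS (250 ng/mL final) plus ATP (1.25 mM final); secreted IL-1B measured by AlphaLISA after 16 hr, decreased signal indicating inhibition.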
# DT40 TDP1 CPT – qHTS for Inhibitors of human tyrosyl-DNA phosphodiesterase 1 (TDP1): qHTS in cells in presence of CPT. chicken DT40 Tdp1-/-;hTDP1 cells + 20 nM CPT, ATP luminescence, 48 h. Potency, µM (series often up to 46.2 µM), actives largely listed as inhibitors. actives 12% (n = 420,000). AID 686979, 2013; also: nearly all actives have a fitted effect of over 55% in size
#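 Cell growth measured by CellTiter-Glo luminescence after a minimum 48 h, 37 C compound exposure with 20 nM CPT in Tdp1-knockout DT40 cells stably expressing hTDP1, seeded 400/well; qHTS titration format.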
# HT1080 IDH1KD tx – qHTS for induction of synthetic lethality in tumor cells producing 2HG: qHTS for the HT-1080-IDH1KD cell line. HT-1080 IDH1 knockdown viability, ATP luminescence, 48 h. Potency, µM (titrated, usually from 46.1 µM), most hits filed as cytotoxic. actives 2% (n = 360,000)
#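 Assay cells: HT-1080 with IDH1 knockdown, 750 per well, RPMI/5% FBS. Exposure: 48 h at 37 °C following 2 h pre-incubation. Read: CellTiter-Glo luminescence; fitted concentration-response, curve class assigned.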
# Numbers stand for hits; 0 = inactive; ? = inconclusive; - = no result shown; [ ] = dose if it differs, or a comment. Unless noted, calls follow the shape of the dose curve; as a rule, active = well fitted curve in the direction sought with a large enough effect; inconclusive = small, poorly fitted or top-dose-only effect, or another doubt; inactive = no such curve, though single readings can be large; an effect the other way counts as inactive or inconclusive.
SMILES,HT1080-NT tox,DT40 TDP1 no CPT,IL1B secr inh,DT40 TDP1 CPT,HT1080 IDH1KD tx
Cc1oc(C(C)(C)C)cc1C(=O)Nc1ccc(N2CCOCC2)cc1,0,0,?,0,0
CC1CCN(S(=O)(=O)c2ccc3nc(NCc4ccccc4)ccc3c2)CC1,-,10µM,-,10µM,-
CCN(CC)CCCN1C(=O)CSC1c1ccc([N+](=O)[O-])cc1 (centres undefined),0,0,0,0,0
O=C(COC(=O)c1cncc(Br)c1)NCc1ccc2c(c1)OCO2,0,0,0,0,0
CC(C)c1ccc(NNC(=O)C2CCC2)cc1,0,16.4µM,-,9.2µM,0
COc1ccc(C(=O)Nc2sc3c(c2C#N)CCN(C(C)=O)C3)cc1,8.2µM,4.11µM,0,3.26µM,5.8µM
Cc1cccc(C)c1N1CCN(c2ccc3nnc(C(F)(F)F)n3n2)CC1,?,21µM,0,21µM,?
COc1ccc(OCc2nn3c(-c4cccc(OC)c4)nnc3s2)cc1,0,0,0,0,0
Cc1ccc(N2CCN(C(=O)c3ccc4c(Cl)c5c(nc4c3)CCCC5)CC2)c(C)c1,-,0,-,0,-
CCCC(=O)Nc1nnc(SCC(=O)NCc2ccc3c(c2)OCO3)s1,0,0,0,0,0
CCN(CCO)c1ccc(N=Nc2cc(C)[nH]n2)cc1,0,0,0,0,0
CCc1cccc(NC(=O)C2CCN(S(=O)(=O)c3c(C)noc3C)CC2)c1,0,0,0,0,0
Cc1nc2c(C(=O)NCCCN(CC(C)C)CC(C)C)cnn2c(C)c1Cc1c(F)cccc1Cl,-,21µM,-,23µM,-
Cc1ccc(CN(Cc2ccco2)C(=O)c2oc3ccc(C)cc3c2C)cc1,-,15µM,-,?,-
O=C(Nc1ccc([N+](=O)[O-])cc1)Nc1ccc(N2CCOCC2)c2nonc12,0,23µM,?,21µM,0
Cc1ccccc1-c1nc2ccc(Cl)cc2c(=O)n1O,0,?,0,0,0
C=CCOc1ccc(CNc2nn[nH]n2)cc1,0,0,0,0,0
CCOC(=O)c1c(-c2ccccc2)csc1NC(=O)CCN1CCOCC1,0,23µM,0,?,0
CN1CCN(C(CNC(=O)Nc2ccc(Cl)cc2)c2ccc(F)cc2)CC1 (centres undefined),0,?,?,?,0
Cc1ccc(CCNC(=O)c2c3c(nc4ccccc24)C(=O)N(C2CCCCC2)C3)cc1,-,10.3µM,-,20.6µM,-
COc1ccc(-c2nn(-c3ccccc3)cc2C(=O)N(C)CC(=O)Nc2ccccc2Br)cc1,0,?,?,23µM,0
COc1cc(-c2nc3cnccn3c2NC(C)(C)CC(C)(C)C)ccc1O,0,?,0,?,0
Cc1ccc(C(=O)N2c3ccccc3OCC2C)cc1 (centres undefined),0,0,0,0,0
O=C(Oc1ccc(NC2=C(Cl)C(=O)c3ccccc3C2=O)cc1)c1ccc([N+](=O)[O-])cc1,0,7.3µM,0,8.2µM,0
O=c1[nH]nc(SCCS(=O)(=O)c2ccc(F)cc2)n1-c1ccccc1,?,?,-87.5,29.1µM,?
SMILES,HT1080-NT tox,DT40 TDP1 no CPT,IL1B secr inh,DT40 TDP1 CPT,HT1080 IDH1KD tx
COc1ccc(-c2cn3nc(N4CCCC(C(=O)NCc5ccccc5OC)C4)sc3n2)cc1 (centres undefined),-,?,-,18µM,-
COc1ccc(C[C@H]2CN3C(=NC[C@H]3C)N2CCNC(=O)c2ccc(C)c(Br)c2)cc1,0,5.8µM,?,6.5µM,?
O=c1oc2c(CN3CCCCC3)c(O)ccc2cc1-c1nc2ccccc2[nH]1,0,0,0,0,0
COc1ccc(NC(=O)C2CC(=O)OC23CCOC(C)(C)C3)cc1 (centres undefined),0,0,0,0,0
CCC(=O)Nc1ccc2nc(SCC(=O)N3CCCC3)sc2c1,0,0,0,0,0
COc1ccc2cc3c(N)nn(C(=O)C4CCC(C(C)(C)C)CC4)c3nc2c1 (centres undefined),0,18µM,-86,9.2µM,0
COc1ccc(OC)c(S(=O)(=O)Nc2ccccc2C(=O)N2CCCCC2)c1,0,0,0,0,0
COc1ccc(-c2nn(-c3ccccc3)cc2/C=C/C(=O)OCC(=O)Nc2ccccc2C#N)cc1,0,23µM,0,7.3µM,0
COc1ccc(C(=O)OCc2ccccc2F)cc1S(=O)(=O)N1CCCC1,0,?,0,?,0
CC1(C(=O)Nc2ccc3c(c2)OCO3)Cc2c(-c3cccc(C(F)(F)F)c3)ccnc2O1 (centres undefined),?,3.7µM,0,4.1µM,12µM
COc1ccc(/C=C/C(=O)NNC(=O)C(C)Oc2ccccc2F)cc1OC (centres undefined),0,0,0,0,0
C=C1CC2C(=O)N(Cc3cc(OC)ccc3OC)C(C(=O)OCC)(C(=O)OCC)C1N2C(=O)OC(C)(C)C (centres undefined),0,?,0,20.6µM,0
COC(=O)COc1ccc(-c2nn(C)c(=O)c3ccccc23)cc1,0,0,0,0,0
COC(=O)C[C@@H]1OC[C@H](C(C)C)N1S(=O)(=O)c1ccc(C)cc1,0,?,0,0,0
CN(C)CCNc1ncnc2c1ncn2[C@H]1CN(Cc2ccco2)C[C@@H](CO)O1,0,0,0,0,0
CCOc1ccc(NC(=O)CN(C)C(=O)Cc2n[nH]c(=O)c3ccccc23)cc1OCC,0,0,0,0,0
Cn1c2ccc(F)cc2c2nnc(SCC(=O)Nc3cccc(O)c3)nc21,0,?,-71,0,?
Cc1cc2c(cc1C)C(=O)C(=O)N2,0,?,0,?,0
Cc1cc2cc(CN(C(=O)C3CC3)C3CCCC3)c3nnnn3c2cc1C,0,20.6µM,0,?,0
CCc1nc(SCC(=O)NC2CC2)c2c(C)c(C)sc2n1,0,?,0,?,0
CC(C)NC(=S)NC(=O)c1ccc(Cl)cc1Cl,0,?,0,?,0
COc1ccc(C(=O)N2CCCC(C)(C(=O)NS(=O)(=O)C3CC3)C2)cc1 (centres undefined),0,1.5µM,0,?,0
CCC1CCc2nc3sc(C(=O)Nc4cccc(F)c4)c(N)c3cc2C1 (centres undefined),-,2.06µM,-,3.26µM,-
Cc1ccc(Cl)cc1-n1ncc2c(Nc3cccc(C)c3C)ncnc21,-,16µM,-,16µM,-
